Measured values from PubChem BioAssay (NCATS).
Inconclusive results are not listed. Where a call stands in place of a potency, no number is given. Calls of active or inactive are those of the source. Calls follow the shape of the dose curve; as a rule, active = well fitted inhibition curve with a large enough effect; inconclusive = small, poorly fitted or top-dose-only effect; inactive = no such curve, though single readings can be large or run the other way. Where a SMILES comes first, the peptide text is derived from it. [ ]: non-standard residue; d: D form. ξ: configuration not given here. ξTyr(βOH) = NC(C(=O)O)C(O)c1ccc(O)cc1

Tests used:
[1] = test system: Zika virus NS2B-NS3 protease (unlinked complex); test: Primary screen GU Rhodamine qHTS for Zika virus inhibitors: Unlinked NS2B-NS3 protease assay (AID 1347159); also: nearly all actives have a fitted effect of over 60% in size
Method in brief: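 A qHTS format was used, with compound concentrations ranging up to 114 microM. Each compound was preincubated with 25 nM NS2B-NS3 protease, and the substrate was then added at 1.5 microM. Curves were fitted with a 4-parameter Hill model.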

[2] = test system: Zika virus NS2B-NS3 protease (linked construct); test: Primary screen NINDS Rhodamine qHTS for Zika virus inhibitors (AID 1347160); also: nearly all actives have a fitted effect of over 55% in size
Method in brief: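 Kinetic fluorescence (Ex 480 nm, Em 540 nm) over 15 min with 1.5 microM Rhodamine110 peptide and 25 nM linked protease.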

SMILES | Potency [1] | Potency [2]
C[C@@H]1CC[C@]2(C(=O)O[C@@H]3O[C@H](CO[C@@H]4O[C@H](CO)[C@@H](O[C@@H]5O[C@@H](C)[C@H](O)[C@@H](O)[C@H]5O)[C@H](O)[C@H]4O)[C@@H](O)[C@H](O)[C@H]3O)CC[C@]3(C)C(=CCC4[C@@]5(C)C[C@@H](O)[C@H](O)[C@@](C)(CO)C5CC[C@]43C)C2[C@H]1C (stereo partly specified) | inactive | inactive
CC(=O)OCC1=C[C@@H]2OC(=O)C3=CO[C@@H](O[C@@H]4O[C@H](CO)[C@@H](O)[C@H](O)[C@H]4O)[C@H]1[C@@H]32 | inactive | inactive
CC(C)(OC1OC(CO)C(O)C(O)C1O)C1CCC(O)(CO)C2CC(=O)C(C)(O)C2C1 (stereo unspecified) | inactive | inactive
COc1ccc(CCC(=O)c2c(O)cc(O[C@@H]3O[C@H](CO)[C@@H](O)[C@H](O)[C@H]3O[C@@H]3O[C@@H](C)[C@H](O)[C@@H](O)[C@H]3O)cc2O)cc1O | inactive | inactive
Cc1cccc(NC(=O)CN2CCC(c3ccccn3)CC2)c1 | inactive | inactive
OC[C@@]1(O)CO[C@@H](OC[C@H]2O[C@@H](OCc3ccccc3)[C@H](O)[C@@H](O)[C@@H]2O)[C@@H]1O | inactive | inactive
Cc1ncc(NC(=O)c2ccc(CN3CCN(C)CC3)c(C(F)(F)F)c2)cc1Nc1nccc(-c2cccnc2)n1 | inactive | inactive
CC(C)C1NC(=O)CNC(=O)C2CCCN2C(=O)C(Cc2c[nH]c3ccccc23)NC(=O)CNC(=O)C(C(O)c2ccc(O)cc2)NC(=O)CNC1=O (stereo unspecified) (cyclo(G[ξTyr(βOH)]GWPGV); configuration not given here) | inactive | inactive
